Screening results deposited in PubChem by National Center for Advancing Translational Sciences (NCATS).
Sampled rows, rich in hits. Any-hit rate of the full collection: about 13%.
G9a inh = qHTS Assay for Inhibitors of Histone Lysine Methyltransferase G9a; Potency, µM (titrated, usually from 102 µM), for inactives: at the highest dose activity, negative = inhibition, most hits filed as inhibitors; G9a H3K9 monomethylation, AlphaScreen, 2 h; 8.8% of 350,000 active; Histone-lysine N-methyltransferase EHMT2 (Homo sapiens), Q96KQ7; also: potency is read from the fitted curve at half-maximal effect; % is scaled to controls: 0 for no effect and ±100 for the full control effect; nearly all actives have a fitted effect of over 75% in size
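Using a bead-based AlphaScreen, monomethylated H3K9 product from 2 h room-temperature reactions (G9a 20 nM, peptide 500 nM, SAM 20 uM) was detected with 0.5 ug/mL rabbit anti-H3K9me1 antibody.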
KDM4E inh = qHTS Assay for Inhibitors of Human Jumonji Domain Containing 2E (JMJD2E); Lysine-specific demethylase 4E (Homo sapiens), B2RXH2; JMJD2E catalytic domain, FDH-coupled NADH fluorescence (FDH is formaldehyde dehydrogenase); Potency, µM (series often up to 57.1 µM), without a hit: at the top dose activity change, negative = inhibition, usual class: inhibitors; 1.6% of 230,000 active; active = well fitted inhibition curve with a large enough effect, not every such curve was filed as active; inconclusive = small, poorly fitted or top-dose-only effect, or another doubt; inactive = no such curve, though single readings can be large or run the other way;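 also: potency is read from the fitted curve at half-maximal effect; 0% = wells with enzyme and -100% = buffer wells without enzyme; nearly all actives have a fitted effect of over 50% in size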
ALDH1A1 block = qHTS Assay for Inhibitors of Aldehyde Dehydrogenase 1 (ALDH1A1) | Potency, µM (top dose mostly 75.3 µM), inactives show at the top dose activity, negative = inhibition, actives largely listed as inhibitors | 7.3% of 220,000 active | Purified ALDH1A1, NADH fluorescence, propionaldehyde substrate | Aldehyde dehydrogenase 1A1 (Homo sapiens), P00352; active = well fitted inhibition curve with a large enough effect, not every such curve was filed as active; inconclusive = small, poorly fitted or top-dose-only effect, or another doubt; inactive = no such curve, though single readings can be large or run the other way;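 also: potency is read from the fitted curve at half-maximal effect; plate controls were no enzyme wells and a reference inhibitor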
Target sequence (P00352 whole entry, looked up): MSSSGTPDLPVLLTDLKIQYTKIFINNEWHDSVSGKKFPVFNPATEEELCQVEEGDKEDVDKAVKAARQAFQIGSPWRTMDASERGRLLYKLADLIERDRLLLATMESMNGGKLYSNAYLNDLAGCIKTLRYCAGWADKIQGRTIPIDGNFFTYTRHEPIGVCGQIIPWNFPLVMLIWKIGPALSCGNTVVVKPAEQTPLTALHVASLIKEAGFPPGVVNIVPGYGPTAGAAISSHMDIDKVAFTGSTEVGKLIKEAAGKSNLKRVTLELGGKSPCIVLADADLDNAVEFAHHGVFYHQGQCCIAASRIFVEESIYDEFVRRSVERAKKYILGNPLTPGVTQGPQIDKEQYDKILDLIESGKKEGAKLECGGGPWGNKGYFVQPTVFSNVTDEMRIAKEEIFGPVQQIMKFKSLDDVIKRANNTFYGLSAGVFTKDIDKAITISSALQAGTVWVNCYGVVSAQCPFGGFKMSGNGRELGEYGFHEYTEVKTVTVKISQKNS
Sfp inh = qHTS Assay for Inhibitors of Bacillus subtilis Sfp phosphopantetheinyl transferase (PPTase); 3.5% of 310,000 active; Potency, µM, inactives show largest response in the series, negative = inhibition, usual class: inhibitors; Biochemical Sfp PPTase activity, qHTS;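 also: the enzyme is Sfp with the accession as filed and its product quenches rhodamine fluorescence; potency is read from the fitted curve at half-maximal effect; 0% = enzyme reaction without inhibitor and -100% = no enzyme wells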
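After 15 min at room temperature with compound, 15 nM Sfp received 5 uM rhodamine-CoA plus 12.5 uM BHQ-2-ybbR (50 mM Hepes pH 7.6, 10 mM MgCl2). Rate came from the fluorescence difference over 30 min, ex 525/em 598 nm.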
miR-21 reporter = qHTS Assay for Modulators of miRNAs and/orActivators of miR-21; HeLa miR-21 FLuc reporter, luciferase, 48 h; Potency, µM (doses to about 38.3 µM), inactives show top-dose activity change, positive = activation, most hits filed as activators; 340,000 tested, under 10 active;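 also: % of control where 0% means no effect; miR-21 action dims this reporter so a rising signal means less miR-21 action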
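HeLa cells stably expressing CMV-driven firefly luciferase with a downstream miR-21 binding sequence, endogenously expressing miR-21, were treated with titrations (up to about 40uM final) for 48 hours at 37 degree Celsius. Luciferase luminescence was read after lysis.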
LMNA splice mod = qHTS Assay for Modulators of Lamin A Splicing | HeLa LMNA splicing GFP/RFP minigene ratio, 48 h | Potency, µM (series often up to 46.1 µM), without a hit: at the highest dose ratio change, negative = inhibition, usual class: inhibitors | 0.01% of 200,000 active | AID 1487, 2009; active = well fitted inhibition curve with a large enough effect in the signal ratio, with a control signal flat, not every such curve was filed as active; inconclusive = small, poorly fitted or top-dose-only effect, or effect the other way, or a change in a side signal; the % refers to the signal ratio; also: potency is read from the fitted curve at half-maximal effect; % is scaled to controls: 0 for no effect and ±100 for the full control effect
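S3 HeLa stable clones carrying a lamin A-EGFP splicing minigene plus DsRed2 were seeded at 600 cells/well in Opti-MEM with 2% FBS, pin-dosed and incubated 48 h at 37°C. Acumen cytometry (488 nm) gave the GFP/RFP total-intensity ratio.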
* hit, by the source's call; i = inactive; u = inconclusive; x = no result given; [ ] = remark or other dose. Unless noted, calls follow the shape of the dose curve; as a rule, active = well fitted curve in the direction sought with a large enough effect; inconclusive = small, poorly fitted or top-dose-only effect, or another doubt; inactive = no such curve, though single readings can be large; an effect the other way counts as inactive or inconclusive.

SMILES	G9a inh	KDM4E inh	ALDH1A1 block	Sfp inh	miR-21 reporter	LMNA splice mod
Cc1ccc(S(=O)(=O)NC(C(=O)Oc2ccc3ccc(=O)oc3c2)c2ccccc2)cc1 (stereo unspecified)	7.9µM*	u	u	-11%	-3%	-11%
COC(=O)c1sc2nc(SCC(=O)N(C)c3ccccc3)n(N)c(=O)c2c1C	25µM*	u	u	u	-27%	x
CC(C)Cc1nnc(NC(=O)CN2C(=O)NC3(CC(C)CC(C)(C)C3)C2=O)s1 (stereo unspecified)	45µM*	x	x	x	x	x
O=C(O)CC(Cn1[nH]nnc1=S)c1ccccc1 (stereo unspecified)	8.9µM*	u	10µM*	40µM*	1%	6%
N=C1C(c2nc3ccccc3s2)=C(O)CN1c1ccccc1	2%	5%	i	26%	-13%	x
COc1ccc(CN(CCN(C)C)Cc2ccccc2)c(OC)c1	8.9µM*	u	u	u	1%	-5%
CCOc1ccc(S(=O)(=O)NCc2ccco2)c2ccccc12	u	-12%	14µM*	u	-18%	14%
Cc1ccc(N=c2c([N+](=O)[O-])nn(-c3ccc4c(c3)OCCO4)n2O)cc1F	u	-5%	-5%	10%	-34%	-30%[46 µM]
CC(=O)Nc1ccc(NC(=O)CSc2ncnc3sc(C)c(C)c23)cc1	10%	x	x	26%	-3%	x
Cc1ccc(OC2C(O)COC2/C=C/C#Cc2ccc(C(C)(C)C)cc2)cc1 (stereo unspecified)	x	x	1%[13.5 µM]	-3%	x	x
CCc1nc(Nc2ccc(F)cc2)c2oc3ccccc3c2n1	45µM*	x	x	-7%	9%	x
COC(=O)c1ccc(COc2ccccc2/C=C(\C#N)C(=O)NC(C)C)cc1	-33%	1%	97%	10%	-4%	-16%
COc1cccc(-n2c(CN3CCN(c4ccc(C)cc4)C(C)C3)nc3ccc([N+](=O)[O-])cc3c2=O)c1 (stereo unspecified)	u	0%	25µM*	u	-4%	-8%
COc1ccc(C(=O)N2CCCC(CCC(=O)NCc3ccc(F)c(F)c3)C2)o1 (stereo unspecified)	u	3%	16µM*	56µM*	-33%	x
COc1ccc(S(=O)(=O)N2CCCOC2CNC(=O)C(=O)NCCc2ccco2)cc1OC (stereo unspecified)	20%	x	x	6%	-3%	x
COc1ccc(N2C(=O)CC(N3CCN(S(=O)(=O)c4c(C)cc(C)cc4C)CC3)C2=O)cc1 (stereo unspecified)	-13%[2.33 µM]	x	x	x	x	x
CC(Nc1cc(N2CCN(C(=O)C(C)(C)C)CC2)ccc1[N+](=O)[O-])c1ccccc1 (stereo unspecified)	u	u	u	5%	14%	u
COc1ccc(S(=O)(=O)NCCC(=O)NCc2cccs2)cc1	9%[59 µM]	2%	-3%	0%	1%	1%
CCOC(=O)c1c(CSc2ccccc2)n(C)c2ccc(O)cc12	35µM*	x	x	-19%	-4%	x
Cc1c(NC(=S)NC(=O)c2cccc([N+](=O)[O-])c2)c(=O)n(-c2ccccc2)n1C	45µM*	x	x	-10%	9%	x
COc1ccc(NC(=O)CC2C(=O)N(c3cccc(C)c3)C(=O)N2C2CCCCC2)cc1 (stereo unspecified)	-19%[59 µM]	-3%	-2%	u	0%	-3%
C=C1CCN(C(Cc2ccccc2)C(=O)NC2CCN(Cc3ccccc3)CC2)S(=O)(=O)c2ccccc21 (stereo unspecified)	x	x	x	-12%	x	x
Oc1ccc(Nc2nc(-c3ccccc3O)nc3ccccc23)cc1	50µM*	x	x	6%	10%	x
CCOC(=O)/C(=N\Nc1ccccc1)S(=O)(=O)c1ccccc1	u	-6%	16µM*	-17%	0%	u
COc1cc2c(cc1OC)CN(C(=S)NC(=O)c1ccccc1)CC2	8%	-26%	-4%	17%	27%	u
COc1cccc(-c2ccc3ncnc(NCCc4c[nH]c5ccc(OC)cc45)c3c2)c1	6%[0.501 µM]	x	-7%	-1%	x	u
COc1ccc(NC(=O)C2CCCN2c2ccc(OC)c(OC)c2)cc1OC (stereo unspecified)	71µM*	-22%	4%	-2%	-12%	-2%
CCOc1ncccc1C(=O)OCC(=O)N1CCc2ccccc21	-2%	6%	7.9µM*	1%	-3%	-3%[46 µM]
